Sfp PPTase inh – inhibitors of Bacillus subtilis Sfp phosphopantetheinyl transferase | Q9F4F7 | Biochemical Sfp PPTase activity, qHTS | Potency, µM, for inactives: largest response in the series, negative = inhibition, hits mostly inhibitors | hit rate 3.5% among 310,000;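 also: the enzyme is Sfp with the accession as filed and its product quenches rhodamine fluorescence; potency is read from the fitted curve at half-maximal effect; 0% = enzyme reaction without inhibitor and -100% = no enzyme wells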
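After 15 min at room temperature with compound, 15 nM Sfp received 5 uM rhodamine-CoA plus 12.5 uM BHQ-2-ybbR (50 mM Hepes pH 7.6, 10 mM MgCl2). Rate came from the fluorescence difference over 30 min, ex 525/em 598 nm.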
JMJD2E inh – inhibitors of human JMJD2E histone demethylase; B2RXH2; Potency, µM (series often up to 57.1 µM), without a hit: top-dose activity change, negative = inhibition, usual class: inhibitors; hit rate 1.6% among 230,000; JMJD2E catalytic domain, FDH-coupled NADH fluorescence (FDH is formaldehyde dehydrogenase);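 also: potency is read from the fitted curve at half-maximal effect; 0% = wells with enzyme and -100% = buffer wells without enzyme; nearly all actives have a fitted effect of over 50% in size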
Target sequence (B2RXH2 1-337 limits assumed): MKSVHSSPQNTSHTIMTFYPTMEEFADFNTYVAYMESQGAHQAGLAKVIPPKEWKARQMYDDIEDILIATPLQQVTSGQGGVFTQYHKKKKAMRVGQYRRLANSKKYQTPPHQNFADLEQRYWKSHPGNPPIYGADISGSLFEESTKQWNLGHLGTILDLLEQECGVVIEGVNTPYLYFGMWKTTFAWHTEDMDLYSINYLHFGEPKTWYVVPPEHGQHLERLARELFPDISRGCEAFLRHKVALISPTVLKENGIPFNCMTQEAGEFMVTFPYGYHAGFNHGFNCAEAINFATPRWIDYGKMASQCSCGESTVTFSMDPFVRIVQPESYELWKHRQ
NPSR antagonist – neuropeptide S receptor (human) antagonism, cAMP | Q6W5P4 | CHO-NPSR cells, cAMP TR-FRET, antagonist mode | Potency, µM (titrated, usually from 38.3 µM), inactives show at the top dose activity change, negative = inhibition, hits mostly inhibitors | hit rate 1% among 220,000; also: potency is read from the fitted curve at half-maximal effect; nearly all actives have a fitted effect of over 50% in size
RGS12 GoLoco inh – RGS12 GoLoco-Gai1 interaction inhibition; P63096; Gai1:RGS12 GoLoco peptide FP, rhodamine, 10 min; Potency, µM (highest dose often 61.6 µM), for the others: top-dose activity, negative = inhibition, most hits filed as inhibitors; hit rate 0.44% among 230,000; AID 880; active = well fitted inhibition curve with a large enough effect, not every such curve was filed as active; inactive = no such curve, though single readings can be large or run the other way; also: potency is read from the fitted curve at half-maximal effect; nearly all actives have a fitted effect of over 30% in size
Target sequence (P63096 whole entry, looked up): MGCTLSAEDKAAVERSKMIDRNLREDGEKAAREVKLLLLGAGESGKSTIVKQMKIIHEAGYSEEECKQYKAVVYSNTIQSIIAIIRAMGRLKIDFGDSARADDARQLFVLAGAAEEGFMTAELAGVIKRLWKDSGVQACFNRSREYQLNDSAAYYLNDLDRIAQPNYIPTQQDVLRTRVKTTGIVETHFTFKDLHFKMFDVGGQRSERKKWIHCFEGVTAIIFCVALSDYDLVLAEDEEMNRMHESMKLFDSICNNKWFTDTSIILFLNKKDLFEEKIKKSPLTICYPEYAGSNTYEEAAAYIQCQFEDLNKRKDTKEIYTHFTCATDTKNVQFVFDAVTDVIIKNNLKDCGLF
ALDH1A1 block – ALDH1A1 (human) enzyme inhibition | P00352 | Purified ALDH1A1, NADH fluorescence, propionaldehyde substrate | Potency, µM (titrated, usually from 75.3 µM), without a hit: at the top dose activity, negative = inhibition, actives largely listed as inhibitors | hit rate 7.3% among 220,000; active = well fitted inhibition curve with a large enough effect, not every such curve was filed as active; inconclusive = small, poorly fitted or top-dose-only effect, or another doubt; inactive = no such curve, though single readings can be large or run the other way;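 also: potency is read from the fitted curve at half-maximal effect; plate controls were no enzyme wells and a reference inhibitor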
Coupling enz – inhibits coupling enzyme system, counter-screen for aldolase hits; coupling enzyme system counterscreen, AmpLite Red fluorescence; activity change, negative = inhibition, % at 58.2 µM, hits read low; hit rate 0.67% among 290,000; in the data active = activity change below about -30%
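Compounds tested against the coupling enzymes alone at 57.5 uM final; readout was AmpLite Red fluorescence (525/598 nm) after 20 min at RT.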
Active calls of the source: *; ? = inconclusive; . = no result given; ! = a repeat was not active; [ ] = another dose, or the depositor's remark. This is a sample that favours compounds with a hit; in the whole collection about 8.5% have one here. Unless noted, calls follow the shape of the dose curve; as a rule, active = well fitted curve in the direction sought with a large enough effect; inconclusive = small, poorly fitted or top-dose-only effect, or another doubt; inactive = no such curve, though single readings can be large; an effect the other way counts as inactive or inconclusive. Unless noted, % is scaled to controls: 0 for no effect and ±100 for the full control effect.

SMILES	Sfp PPTase inh	JMJD2E inh	NPSR antagonist	RGS12 GoLoco inh	ALDH1A1 block	Coupling enz
O=C(CN1CCN(c2ccccc2)CC1)N1CCc2ccccc21	13.6%	.	.	.	.	0.5
O=c1[nH]c(NNC(=S)NC2CCCCC2)nc2c1C1(CCCC1)Cc1ccccc1-2	79.4µM*	?	?	20.2%	.	-2.2
COc1cc(NC(=O)CN2C(=O)CN(C)C2=O)c(C)cc1[N+](=O)[O-]	12.8%	-14.8%	2.3%	-4.5%	-7.2%	1.2
O=C(CSc1ccc(-c2cccnc2)nn1)c1ccc([N+](=O)[O-])cc1	-29.9%	-17.6%	-15.5%	-3.4%	?	0.9
N#C/C(C(=O)NCc1ccco1)=C1/SC(Cc2ccc(Cl)cc2)C(=O)N1c1ccccc1 (stereo not given)	39.8µM*	-1.9%	-28.9%[46.1 µM]	38.0%	?	-6.7
CC(=O)c1cccc(NC(=O)C2CCCCC2)c1	-11.2%	2.6%	-5.6%[46.1 µM]	-4.1%	8.91µM*	4.4
CCOc1cc(/C=N\Nc2nc(Nc3ccccc3)nc(N3CCOCC3)n2)ccc1OC(=O)c1ccco1	17.7%	4.8%	-12.1%	-3.2%	-8.4%	0.0
CCn1c(C)cc(/C=C2/NC(=O)N(c3ccccc3)C2=O)c1C	-6.6%	25.1µM*	-40.0%	22.5%	12.6µM*	0.2
CC12CCC(=O)N1C(C(=O)Nc1ccc(F)cc1)CS2 (stereo not given)	2.4%	.	.	.	.	0.4
CCOc1ccc(C(=O)NCc2ccco2)cc1OC	9.7%	.	.	.	.	-0.8
Cc1ccc(-c2nc(N)s[n+]2-c2ccccc2)cc1	?	0.9%	?	3.55µM*	7.08µM*	-0.6
O=[N+]([O-])c1ccc(O)c(C=Nc2ccc3nc(-c4ccccc4)[nH]c3c2)c1	18.5%	?	-19.7%	22.6%	?	3.3
COc1ccccc1N1CCN(C(CNS(=O)(=O)c2ccccc2)c2cccnc2)CC1 (stereo not given)	11.3%	9.7%	-17.3%[46.1 µM]	7.8%	20µM*	0.8
O=C(Cc1c(F)cccc1Cl)OCN1C(=O)c2ccccc2C1=O	3.1%	.	.	.	.	-1.7
O=C(NCc1ccccn1)Nc1ccc2c(c1)OCO2	79.4µM*	-25.8%	11.2%[46.1 µM]	-3.1%	-2.6%	1.1
O=C(CCC(=O)N1CCCCCC1)NCc1ccc(F)cc1	15.5%	.	.	.	.	1.5
O=C(NCc1ccc2c(c1)OCO2)C1CCN(S(=O)(=O)N2CCCCC2)CC1	7.3%	14.6%	0.3%	0.9%	5.01µM*	1.0
O=C(Nc1ccccc1)NN(C(=O)CCl)c1ccccc1	8.3%	.	.	.	.	0.5
CCCn1c2ccccc2c2nnc(SCC(=O)Nc3ncccn3)nc21	14.2%	4.0%	-19.5%[46.1 µM]	9.6%	7.08µM*	7.9
O=C(NCc1ccc2c(c1)OCO2)C1CCN(S(=O)(=O)c2cccs2)CC1	-0.7%	-4.3%	-8.9%[46.1 µM]	-5.2%	0.316µM*	1.7
c1ccc(C2CNCCc3ccccc32)cc1 (stereo not given)	5.6%	.	.	.	.	-0.2
Cc1nc2ccccn2c1C(=O)NNC(=O)Nc1cccc(C(F)(F)F)c1	-9.5%	.	.	.	.	-4.4
O=C(CSCc1c(F)cccc1Cl)NCc1ccncc1	-11.3%	-14.9%	6.8%	10.6%	?	0.1
O=C(CCNc1ccc(Cc2ccncc2)cc1)c1ccc([N+](=O)[O-])cc1	-14.1%	-37.7%	-1.9%	12.3%	0.112µM*	0.6
COc1cccc(/C=N/NC(=O)CCC(=O)Nc2ccc(Br)cc2)c1	-0.8%	.	.	.	.	-0.1
SMILES	Sfp PPTase inh	JMJD2E inh	NPSR antagonist	RGS12 GoLoco inh	ALDH1A1 block	Coupling enz
CCc1cc2c(nc1CC)CCN(CC/C(C)=N/OC[C@H]1O[C@H](c3ccccc3)C=C[C@@H]1Oc1ccc(OC)cc1)C2	-4.8%	35.5µM*	-20.8%	62.7%	4.8%[13.5 µM]	1.0
Oc1cccc2ccc(SSc3ccc4cccc(O)c4n3)nc12	.	.	.	-0.5%[14.2 µM]	3.98µM*	.
O=C(O)CCCC(=O)NCc1c(Cl)cccc1Sc1ccc(Cl)cc1	79.4µM*	-0.8%	10.5%	-11.6%	3.7%	2.0
CCOC(=O)CCc1n[nH]c(=O)[nH]c1=O	3.0%	-0.3%	-5.3%[46.1 µM]	5.0%	12.0%	0.9
COc1ccc(NC(=O)C2CCN(C(=O)c3ccccc3)CC2)c(OC)c1	8.7%	1.3%	-11.8%[46.1 µM]	5.1%	1.58µM*	4.1
CN(C)CCCN(C(=O)c1ccco1)c1nc2c(F)cccc2s1	10.8%	9.6%	13.5%	4.3%	4.7%	3.4
C(=C\c1ccccc1)/C=N/Nc1nc2ccccc2[nH]1	14.1µM*	-6.5%	14.3%[46.1 µM]	.	-10.6%	1.0
CC1CCC(C(C)C)C(OP(=O)(c2ccccc2)C(O)c2ccncc2)C1 (stereo not given)	10.4%	17.8µM*	-10.8%	4.7%	?	2.7
CC1CCN(S(=O)(=O)c2ccc(NC(=O)CSc3ncccc3C(=O)O)cc2)CC1	7.7%	-0.4%	9.5%[46.1 µM]	-2.1%	25.1µM*	19.0
Cc1cccc(Cl)c1OCCN1CCCC1	-1.6%	.	.	.	.	-30.3*
CCCCC1=CC2=C(OC(C)=O)C(=O)C(C)(OC(=O)c3ccco3)C(=O)C2=CO1 (stereo not given)	-0.3%	6.4%	.	4.0%	2.3%	-3.8
COc1ccc2[nH]c(C)c(CCN(Cc3cccs3)C(=S)Nc3ccccc3)c2c1	-2.0%	-7.6%	-13.9%[46.1 µM]	7.9%	?	-23.8
COc1ccc2c(c1)O[C@H](c1ccc3c(c1)OCO3)[C@@H](OC(=O)N[C@H]1CCCc3ccccc31)C2=O	1.9%	-1.6%	-11.3%	-4.4%	11.5%	0.2
Cc1ccc(NC(=O)CN(C)C(=O)c2n[nH]c(=O)c3ccccc23)cc1	5.7%	3.3%	3.8%	2.2%	3.5%	3.2
CCOc1ccc(/C=C2\SC(=S)NC2=O)cc1OC	-6.4%	-14.2%	?	12.6%	?	6.0
COCCn1c(SCC(=O)N(C)c2ccccc2)nc2c([nH]c3ccccc32)c1=O	1.8%	.	.	.	.	-4.4
CC1CCCC/C1=N\NC(=S)NCCc1ccccc1 (stereo not given)	12.5%	5.2%	-43.7%	11.1%	14.1µM*	2.2
CCCC[C@@H]1C[C@H]1C(NC(=O)c1ccco1)c1ccccc1 (stereo not given in full)	9.9%	-12.4%	.	9.0%	25.1µM*	-0.6
COc1ccc(-c2cc(C(=O)O)no2)cc1	-2.0%	-14.4%	-10.4%	8.4%	0.447µM*	3.6
O=C(NNC(=O)c1cccnc1SCc1cccc([N+](=O)[O-])c1)c1ccc(F)cc1	7.6%	3.6%	20.4%	13.5%	-8.6%	-1.4
Cc1ccc(S(=O)(=O)NCCN=C(CN2CCCC2)NS(=O)(=O)c2ccc(C)cc2)cc1	20.0%	0.6%	-18.0%[46.1 µM]	-1.4%	4.47µM*	-3.8
COCC(C)n1c(C)cc(C(=O)COC(=O)c2ccc(N3CCCC3=O)cc2)c1C (stereo not given)	17.1%	1.5%	-19.1%[46.1 µM]	-2.2%	25.1µM*	0.6
CN(C)c1ccc(/C=N/Nc2nncc3ccccc23)cc1	-2.4%	.	.	.	.	0.5

Screening data as filed in PubChem.
